# ChEMBL document CHEMBL4888484, “Replenishing the malaria drug discovery pipeline: Screening and hit evaluation of the MMV Hit Generation Library 1 (HGL1) against asexual blood stage Plasmodium falciparum ,using a nano luciferase reporter read-out” (2022)
# Among all 4,800 compounds or so, about 420 (8.8%) showed an effect of 50% or more. For the sample, strong results were picked, then their nearest neighbours and some compounds at random.
# System: Plasmodium falciparum
# Assay: Confirmatory screen in NF54 nanoGlo assay, in single point, at 2uM, 72h
# Assay type: functional, Erythrocyte
# Conditions: timepoint 72 hour
row,SMILES,% Inhibition [%]
1,Cc1ccc(N2C[C@@H](c3nnc(NC(=O)Cc4ccc(Cl)cc4)o3)CC2=O)cc1,-13
2,COc1ccc(OC)c(S(=O)(=O)N2C[C@H]3CCCC(=O)N[C@H]3C2)c1,-4
3,Cc1cc(N2C[C@H]3CC[C@@H](C2)[C@H]3N(C)C)nc(Nc2cccc(O)c2)n1,44
4,COCc1nsc(N2CCC(c3ccccc3)CC2C)n1 (stereo not given),1
5,COc1ccc(-c2cc(C(=O)N[C@H]3CCN(c4ccc(=O)n(C)n4)C3)c(C)n2C)cc1,62
6,Cc1cc(C(=O)N[C@@H](C)c2nc(-c3cccnc3)cs2)cc(O)n1,53
7,O=C(Nc1ccccc1)c1ccc(Nc2ncc(-c3cccc(F)c3)cn2)cc1,-3
8,O=C1CC(c2cccc(NC(=O)CCc3ccccn3)c2)CC(=O)N1,3
9,O=C1NCCC[C@@H]1NS(=O)(=O)N1CCc2ccccc2C1,0
10,COc1cccc(CNCc2ccccc2)c1OCc1ccccc1Cl,-1
11,COc1ccc(CNC(=O)Cn2c(=O)n(Cc3cccc(OC)c3)c(=O)c3sccc32)cc1,1
12,Cn1cc(CNC(=O)NCC2(Cc3ccccc3)CCC2)cn1,-4
13,Cc1cc(C)c2nc(C)cc(Nc3ccc(O)cc3)c2c1,87
14,COC(=O)COc1nonc1-c1ccccc1,7
15,N#Cc1ccc(S(=O)(=O)N2C3CCC2CC(O)C3)o1 (stereo not given),-11
16,CCC[C@H]1C(=O)NCCN1C(=O)c1cnn(CC2CCOCC2)c1C,8
17,CS(=O)(=O)N1CC[C@H](CC(=O)N2CCN(c3ccc(F)cc3)CC2)C1,-14
18,O=C(Nc1ccccc1-c1nnc[nH]1)c1ccc(F)c(Cl)c1,-3
19,COc1ccc2[nH]c3c(c2c1)CCN(C(=O)c1ccc(C)c(C)c1)[C@@H]3c1ccccc1OC,84
20,CCOC[C@@H](O)CN(Cc1c(-c2ccccc2)noc1N1CCC(C)CC1)CC1CC1,-7
21,CC(C)OC(=O)N(CCOC(=O)Nc1cccc(Cl)c1)CCOC(=O)Nc1cccc(Cl)c1,-15
22,CC[n+]1ccc(-c2ncc(-c3ccc(C(C)(C)C)cc3)o2)cc1,63

row,SMILES,% Inhibition [%]
1,CC(C)(C)OC(=O)NS(=O)(=O)Nc1nccs1,-13
2,O=C1CN(C(=O)Cc2c(F)cccc2Cl)C2(CCCC2)CN1,-11
3,Cc1cnc(NC(=O)C(=O)N2CCC[C@H](n3cccn3)C2)s1,-4
4,COCCN1CCc2c(C)nc3c(-c4ccc(OC)c(OC)c4)cnn3c21,6
5,CC(C)Cn1ncnc1COC(=O)c1cccnc1,-1
6,CN1CCN(C2(CNc3ccnc4ccccc34)CCCC2)CC1,91
7,c1ccc(Cn2ncc3cc(-c4nc(C5CC5)no4)cnc32)cc1,3
8,Fc1ccccc1N1CCN(c2c3c(nc4nc(Cc5ccc(Cl)cc5)nn24)CCCC3)CC1,-11
9,Nc1ncnc(NCc2cccnc2OCC(F)F)c1Cl,7
10,O=C(C[C@@H]1C(=O)Nc2nc(N3CCOCC3)[nH]c(=O)c21)Nc1ccc(Cl)cc1,9
11,C=CCOC(=S)NC(=O)Cc1ccccc1Cl,7
12,O=C(CCn1c(=O)[nH]c2ccsc2c1=O)NCc1ccccc1,37
13,CC[C@H]1Cn2c(C(=O)NCc3cccs3)cc3c(Cl)ccc(c32)O1,-4
14,CC(C)[C@@H]1CC[C@H](C)C[C@H]1OC(=O)Cn1cc(-c2ccc(Cl)cc2)[n+]2c1CCC2,84
15,Cc1cnc(-n2cnnc2)c(-c2ccc(S(C)(=O)=O)cc2)c1,-3
16,COc1nccnc1N(C(C)=O)S(=O)(=O)c1ccc(NC(C)=O)cc1,-13
17,CCOc1ccc(NC(=O)c2ccc3c(c2)N(CC)[C@@H]2CCCCN2C3=O)cc1,7
18,COc1ccc(-c2nccn3cc(C(=O)NCC(C)C)nc23)cc1,-2
19,C[C@@H](CNc1nc(-c2ccccc2)nc2nc(-c3ccc(Cl)cc3)oc12)N1CCCCC1,60
20,Clc1ccccc1-c1c[nH]c([C@@H]2CCCN2)n1,5
21,O=S(=O)(c1ccc(F)c(Cl)c1)N1CC[C@H](Oc2ccncc2Cl)C1,75
22,COc1ccc(N2CCN(c3nccn4nc(-c5ccc(OC)c(OC)c5)cc34)CC2)cc1,-10

row,SMILES,% Inhibition [%]
1,CC1(C)C(NCC(O)COc2ccc(F)c(F)c2)[C@@H]2CCC[C@@H]21 (stereo not given in full),72
2,CC1NC2(C(=O)N(Cc3ccc(F)cc3)c3ccccc32)C2C(=O)N(c3cccc4ccccc34)C(=O)C12 (stereo not given),4
3,CCn1cc(C(=O)O)c(=O)c2cc(F)c(N3CCN(S(=O)(=O)c4ccccc4)CC3)cc21,-10
4,Cc1cccnc1NC(=O)OC(C)(C)C,0
5,COc1cccc(C(=O)N2CCCO[C@H](C(C)C)C2)c1,-9
6,CNC(=O)c1cnc(C=Cc2cnc(-c3cccnc3)s2)s1,0
7,Cc1ccc(C(=O)Nc2cc3c4c(c2)C2CCCC2CN4CC2CCCC32)cc1 (stereo not given),60
8,CCCn1c(C)ccc(-c2noc(CCCC(=O)N3CCOCC3)n2)c1=O,-3
9,COc1ccc(Nc2nc(C(=O)Nc3ncc(C)s3)cs2)cc1OC,17
10,CCOC(=O)N(c1ccccc1)[C@H]1CC(=O)N(c2ccccc2)C1=O,1
11,CCc1c(NC(=O)[C@@H](C)C2CC2)nnn1CCc1ccc(OC)cc1,-1
12,COc1ccnc(CN2CC[C@](C)(O)[C@H](O)C2)c1,-2
13,CCc1nnc2ccc(S(=O)(=O)Nc3ccc(Cl)cc3)cn12,8
14,COc1ccc(C(=O)N2CC(C(=O)O)CCC2c2ccccc2)cc1 (stereo not given),3
15,Cc1nn(C)c(Cl)c1NC(=O)OCc1ccc(F)cc1,-4
16,CCC(C)C(NC(=O)c1ccccc1NC(=O)c1ccco1)C(=O)N1CCCCCC1 (stereo not given),-9
17,CCN1CCN(c2cccc(NC(=O)c3cc(F)cc4c(=O)c5cc(F)ccc5[nH]c34)c2)CC1,97
18,c1cc([C@@H]2CCCCN2c2nc(C3CC3)ns2)n[nH]1,2
19,C#CCOCC(O)CN(Cc1c(-c2ccccc2)noc1N1CCC(C)CC1)CC1CCCO1 (stereo not given),-17
20,O=C(NCCCN1CCOCC1)c1ccc(-c2cnc(NC3CCCCC3)nc2)cc1,-8
21,O=C(Nc1cccc2ccccc12)c1nn[nH]c1NS(=O)(=O)c1ccccc1,-9
